In PubChem BioAssay AID1159580 (chemical genetic matrix, 2015):
Hit rate of the full screen: of about 5,500 compounds, about 2,000 (36%) were called active. Not shown: some 18% with an inconclusive outcome. Cut-off read from the data, not from the text of the source: active = normalized growth mostly below about 0.91 (no sharp cut-off); inconclusive = no clear call, values can overlap the other calls; inactive = mostly above about 0.92. The list shows a part of the results.

Assay: chemical genetic growth profiling, strain panel (AID 1159580);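 note: tested at 20 µM; growth read once vehicle control cultures reached saturation at 30 °C; 1 = growth at the plate median or of vehicle wells; lower values mean less growth of the strain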
Conditions: S. cerevisiae deletion strains, growth OD

Measured: normalized growth

CCOc1ccc(NC(=O)CC(C)O)cc1 (stereo not drawn)
inactive: locus YHR030C, strain SLT2, hits give low values 1.02 | locus YHR079C, strain IRE1, hits give low values 1.02 | locus YJL095W, strain BCK1, hits give low values 1.02 | locus YJR066W, strain TOR1, hits give low values 0.94 | locus YLR113W, strain HOG1, hits give low values 1.06 | locus YNL183C, strain NPR1, hits give low values 0.939 | locus YOR231W, strain MKK1, hits give low values 1.01 | locus YPL256C, strain CLN2, hits give low values 1.01
